# Screening data: PubChem BioAssay, several laboratories
# UGM FP inh: blocks M. tuberculosis UGM enzyme. purified UGM, fluorescence polarization probe displacement. inhibition, % at 10 µM. 320,000 compounds, 0.06% hits; in the data active = inhibition above about 10%, passing the limit was not always enough; inconclusive = no clear call, values can overlap the other calls
# Target sequence (P9WIQ1 whole entry, looked up): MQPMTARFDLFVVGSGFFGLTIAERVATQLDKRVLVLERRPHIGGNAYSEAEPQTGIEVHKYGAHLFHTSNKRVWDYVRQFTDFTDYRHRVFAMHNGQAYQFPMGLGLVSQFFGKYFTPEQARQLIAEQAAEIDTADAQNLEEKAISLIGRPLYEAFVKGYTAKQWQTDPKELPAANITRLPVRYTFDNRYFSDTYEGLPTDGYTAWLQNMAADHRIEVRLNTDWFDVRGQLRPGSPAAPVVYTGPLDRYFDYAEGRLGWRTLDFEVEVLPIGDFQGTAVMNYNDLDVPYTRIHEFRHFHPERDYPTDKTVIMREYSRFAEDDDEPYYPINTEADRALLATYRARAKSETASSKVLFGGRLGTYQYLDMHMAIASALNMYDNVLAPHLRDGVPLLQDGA
# Mtb FBA inh: Mtb fructose-bisphosphate aldolase inhibition; inhibition, % at 1 µM; P9WQA3; AID 588726; 360,000 compounds, 2.3% hits; purified M. tuberculosis FBA, fluorescence read-out;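 also: 0% = vehicle and 100% = reference inhibitor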
# GDH-TPI counter-1: counter-screen for M. tuberculosis FBA inhibitors: GDH-TPI coupled enzymes. GDH-TPI coupled enzyme counterscreen, NADH absorbance. inhibition, % at 4.8 µM. 360,000 compounds, 1.2% hits. AID 588335; in the data active = inhibition above about 30%;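 also: 0% = DMSO wells and 100% = wells lacking the enzyme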
# RecA intein inh: inhibitors of M. tuberculosis RecA intein splicing. AID 2221. cell-free RecA intein splicing, fluorescence. 290,000 compounds, 0.75% hits. P9WHJ3. inhibition, % (concentration not given with the values); in the data active = inhibition above about 30%; inconclusive = no clear call, values can overlap the other calls;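 also: 0% = vehicle wells and 100% = reference inhibitor control wells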
# Rv3671c inh: inhibitors of M. tuberculosis serine protease Rv3671c | 320,000 compounds, 0.048% hits | inhibition, % at 5.96 µM | P9WHR9; in the data active = inhibition above about 38%;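 also: extracellular domain of Rv3671c used as enzyme; 0% = enzyme with DMSO and 100% = no enzyme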
# Mtb betalactam: beta-lactam sensitization of Mtb H37Rv. M. tuberculosis H37Rv growth with meropenem, percent inhibition. inhibition, % at 25 µM. 330,000 compounds, 0.27% hits. AID 434955; call rule not given here;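 also: growth measured after seven days incubation then overnight dye step; 0% = bacteria only wells and 100% = bacteria with antibiotic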
# Mtb FBA inh conf: Mtb FBA inhibition, confirmed; shares compounds with Mtb FBA inh; 5,600 compounds, 78% hits; purified M. tuberculosis FBA, fluorescence read-out; inhibition, % at 1 µM; AID 651616;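 also: 0% = vehicle wells and 100% = reference inhibitor wells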
# GDH-TPI counter-2: counter-screen for M. tuberculosis FBA inhibitors: GDH-TPI coupled enzyme inhibition; shares compounds with Mtb FBA inh; GDH-TPI coupled enzyme counterscreen, fluorescence; inhibition, % at 1 µM; 5,600 compounds, 81% hits; AID 652141; in the data active = inhibition above about 10%
# * = called active by the depositor; ? = inconclusive; / = not tested or not shown; + = active, no number. This is a sample that favours compounds with a hit; in the whole collection about 4% have one here. Rule as the data show it, unless noted: active = inhibition above about 27%; inactive = the rest.
SMILES,UGM FP inh,Mtb FBA inh,GDH-TPI counter-1,RecA intein inh,Rv3671c inh,Mtb betalactam,Mtb FBA inh conf,GDH-TPI counter-2
Cc1ccc(NC(=O)CCc2nnc3ccc(N4CCC5(CC4)OCCO5)nn23)cc1F,-2.9,0.5,-1.5,-1.2,-7.2,-0.4,/,/
COc1ccc(C(=O)N/N=C/c2ccc3cccc(OCc4ccccc4)c3n2)cc1,-2.1,63.2*,23.0,-0.4,-122.1,-4.5,25.7,15.0*
CC[C@H](NC(=O)CC[C@H]1O[C@@H](n2cnc3c(NC(=O)c4ccccc4)ncnc32)[C@H](O)[C@@H]1O)c1ccccc1,/,-0.5,/,/,/,/,/,/
CC(=O)c1ccc(-c2ccc(C(=O)NCC(c3ccc(F)cc3)N3CCOCC3)o2)cc1 (stereo unspecified),1.0,54.7*,20.8,-0.6,-8.3,-0.4,57.4*,32.0*
COc1cc(C2NC(=O)NC(C)=C2C(=O)OCC2CCCCC2)cc(Cl)c1O (stereo unspecified),5.3,1.1,16.9,20.4,-3.9,-4.5,/,/
COc1ccc2cc(C(=O)C3CCCN(C(=O)CCc4ccccn4)C3)ccc2c1 (stereo unspecified),0.4,95.8*,9.2,2.6,5.6,-1.0,94.3*,61.7*
Cc1cccn2c(=O)c3cc(C(=O)NC4CCCC4)c(=N)n(CCc4ccccc4)c3nc12,-1.6,63.2*,5.0,0.8,4.8,89.3,119.0*,78.2*
O=C1c2ccccc2NC2(CCCC2)N1NS(=O)(=O)c1ccccc1,-1.2,22.3,7.6,-5.3,18.4,-1.7,/,/
CCOC(=O)c1c(NC(=O)Cn2nnc(-c3ccccc3Cl)n2)sc(C)c1C,0.5,109.5*,9.8,0.4,3.9,2.6,0.4,-5.3
Cc1cccc2c(N)c3c(nc12)CCCC3 (tested in a mixture with another compound),/,6.0,2.5,/,/,/,/,/
Cc1cccn2c(=O)c3cc(C(=O)NC4CCCCC4)c(=N)n(Cc4ccccc4)c3nc12,3.4,61.7*,4.2,-465.7,4.1,98.9,103.0*,89.2*
CC(C)(C)OC(=O)C[C@H]1C/C=C\C[C@@H](CC(=O)NCCO)C(=O)N[C@H](Cc2ccccc2)COC1=O,/,1.1,-8.2,/,4.3,-5.0,/,/
Cc1cc(OCC(=O)Nc2ccc(CN3CCOCC3)cc2)c2c(C)c(C)c(=O)oc2c1,-2.5,70.6*,2.5,-2.1,-3.0,0.0,+,+
N#Cc1ccc(S(=O)(=O)N2CCN(CC(=O)NCC3(N4CCOCC4)CCCCC3)CC2)cc1,0.2,0.3,-9.8,/,-1.3,-3.3,/,/
CC1(C)C(=O)Nc2ccccc2N1C(=O)COC(=O)c1cccnc1Cl,-1.1,-1.4,16.3,/,8.1,5.2,/,/
CCCc1c2ccccc2nc2ccccc12,3.3,50.0*,8.1,-12.4,1.8,0.0,38.4*,33.6*
CC(=O)N1CCC2(CC1)CC(=O)c1cc(OCC(=O)NCc3ccc(C)cc3)ccc1O2,1.0,51.0*,2.8,-6.4,-3.2,-12.0,-6.5,-3.6
Clc1cccc(N/N=C/c2ccc(N3CCOCC3)cc2)c1,4.7,2.1,9.4,0.0,3.1,98.6,/,/
CC1(C(=O)Nc2cnc3ccccc3c2)CCN1C(=O)CC(c1ccccc1)c1ccccc1 (stereo unspecified),/,-0.6,5.8,/,/,/,/,/
Cc1cccn2c(=O)c3cc(C(=O)NC4CCCC4)c(=N)n(Cc4ccc(F)cc4)c3nc12,-0.1,59.7*,0.0,-262.0,0.2,97.4,6.2,0.8
C=CCN(CC=C)Cc1cc(=O)oc2cc(OC)ccc12,/,2.2,/,/,/,/,/,/
CCOP(=O)(OCC)c1nc(-c2ccccc2)oc1NCc1ccccc1,4.2,82.4*,7.5,8.6,-10.3,9.6,24.1,13.5*
COc1ccc(C(=O)OCC(=O)c2ccc3c(c2)NC(=O)CO3)cc1S(=O)(=O)N1CCOCC1,-1.8,-2.7,3.5,/,2.5,-4.3,/,/
O=c1[nH]c(/C=C\c2cccnc2)c([N+](=O)[O-])c(=O)[nH]1,-0.1,0.1,-4.4,1.5,5.0,-1.6,/,/
NC(=O)c1nc(C2CCCCC2)nc2c1[nH]c(=O)n2-c1ccc(F)cc1,3.7,6.3,2.4,-1.8,-8.2,-3.9,/,/
SMILES,UGM FP inh,Mtb FBA inh,GDH-TPI counter-1,RecA intein inh,Rv3671c inh,Mtb betalactam,Mtb FBA inh conf,GDH-TPI counter-2
Cc1cc(N2CCN(Cc3nc(-c4ccc(Cl)cc4)oc3C)CC2)cc(C)n1,1.1,3.8,7.5,1.6,-2.0,6.1,/,/
CCOC(=O)CNC(=O)Cn1cnc2c(oc3ccccc32)c1=O,-1.0,-2.8,0.8,-3.0,5.4,-4.3,/,/
CC1Cc2ccccc2N1C(=O)c1cnc2ccccn2c1=O (stereo unspecified),3.2,0.1,18.1,-1.2,-3.1,-3.4,/,/
O=c1c2ccccc2sc2nc(CCl)nn12,/,3.0,7.8,/,/,/,/,/
CCCC(=O)N1CCCC1(C)C(=O)Nc1ccc2nc(C)ccc2c1 (stereo unspecified),/,4.9,1.8,/,/,/,/,/
CCCCOc1ncnc2c1[nH]c1ccc(C)cc12,-0.6,38.3*,-3.8,/,-5.8,-7.1,-6.6,-3.9
CCOC(=O)C1CCCN(C(=O)c2[nH]c(C(F)(F)F)nc2-c2ccccc2)C1 (stereo unspecified),/,-0.6,/,/,/,/,/,/
O=C(NCCN1CCOCC1)c1c(O)nc2ccccn2c1=O,0.8,11.8,21.6,0.7,-1.8,-1.5,/,/
COc1ccc(CNC(=O)C2CCC(=O)N(CCCN3CCCC3=O)C2)cc1 (stereo unspecified),1.8,2.4,2.0,/,-0.6,?,/,/
Cc1ccc2nc3c(cc(C(=O)NCc4ccco4)c(=N)n3C3CCCC3)c(=O)n2c1,-0.1,39.2*,-0.8,/,7.1,7.4,91.8*,75.6*
Cc1ccc(-c2nc3cc(N)ccc3o2)cc1Br,0.7,1.1,9.4,-0.2,4.0,12.3,/,/
COc1ccc2c(CN3CCCCC3)cc(=O)oc2c1,/,44.2*,/,/,/,/,-0.4,-0.2
COCCNC(=O)Cn1c(=O)n(CCCC(=O)NCc2ccc3c(c2)OCO3)c(=O)c2sccc21,-5.5,0.4,1.5,-0.9,2.5,-4.9,/,/
O=C(Cc1ccc(Cl)cc1Cl)NCc1cccnc1,1.1,0.5,2.2,0.9,-1.2,0.8,/,/
COc1ccc(C(=O)N/N=C(\c2ccccc2)c2ccccn2)cc1,-1.1,49.4*,17.1,2.7,6.7,98.2,147.2*,115.5*
COc1cccc(-c2nc3ccccc3s2)c1O,-0.8,5.6,-3.2,/,-2.7,-5.7,/,/
Nc1ccc(-c2nnc(-c3ccc(N)cc3)o2)cc1,-0.7,74.5*,36.5*,2.7,0.6,21.9,92.5*,81.8*
CCN(CC)C(=O)[C@H]1C[C@H](CC(=O)NCCN2CCOCC2)C(=O)N2CCc3c([nH]c4cc(-c5ccco5)ccc34)[C@]12C,/,50.1*,6.4,/,/,/,64.9*,38.8*
COc1cc2c(cc1N)-c1ccc(N)cc1C2=O,/,-1.7,25.7,/,/,/,/,/
Cc1nn(-c2ccccc2)c2sc(C(=O)NCCN3CCOCC3)cc12,1.9,33.0*,9.7,7.2,-7.5,6.3,92.5*,82.7*
